Experimental findings from the supplement of paper PMC7156485 are described below.

± gives the standard deviation of the averaged measurements.

Common to all, as to conditions: concentration: 10 µM; 24 h
In test [1] the test system is HCC1569. Description: cell number relative to DMSO (% of DMSO); higher = more cells (less growth inhibition / toxicity). The method in brief: (§1)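 Compounds were applied at 10 µM for 24 h at 37 °C, in triplicate, to HCC1569 and TDF cells. The cells were then fixed and stained for H1.0, and nuclei were counterstained with DAPI. Nuclear H1.0 intensity or cell number is reported relative to the plate control as a percent, taking the median of replicates. Smoothing for positional effects was applied to HCC1569 values only.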

Test [2] relates to TDF. Described as above. The method in brief: as §1
Test [3] relates to TDF. The experiment in a line: H1.0 immunofluorescence intensity relative to DMSO (% of DMSO); higher = stronger H1.0 induction, active = 120 or more. Put shortly:
as §1

In test [4] the test system is HCC1569. The experiment in a line: H1.0 immunofluorescence intensity relative to DMSO (% of DMSO); higher = stronger H1.0 induction, active = 140 or more. Put shortly:
as §1
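Wherever H1.0 immunofluorescence intensity relative to DMSO is given: TDF is a line of transformed human dermal fibroblasts of mesenchymal origin.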
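Wherever cell number relative to DMSO is given: TDF denotes transformed human dermal fibroblasts of mesenchymal origin.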

In the case of `CC1OC(OC2CC(O)C3(CO)C4C(O)CC5(C)C(C6=CC(=O)OC6)CCC5(O)C4CCC3(O)C2)C(O)C(O)C1O` (centres undefined) [Ouabain], the cell number came to 46.2 in the test on HCC1569 [1] and 36.4 with TDF [2]. The H1.0 immunofluorescence intensity in the test with TDF [3] is 125 (active); in the test with HCC1569 [4], 126 (inactive).

As for `COC1=C(OC)C(=O)C(=C2C(C)=C(C(=O)O)NC(c3ccc4c(n3)C(=O)C(N)=C(OC)C4=O)=C2N)C=C1` [Streptonigrin], the cell number with HCC1569 [1] was determined as 41.2; in the test with TDF [2], 5.53. For the same molecule, the H1.0 immunofluorescence intensity in the test with TDF [3] is 171 (active); in the test with HCC1569 [4], 128 (inactive).

For the molecule `CCN(CC)C(=O)NC1C=C2c3cccc4[nH]cc(c34)CC2N(C)C1` (stereo not drawn) [S-(-)-Lisuride], the figures for the cell number in the test with HCC1569 [1] and in the test with TDF [2] were 101 and 105, respectively. For the same molecule, the H1.0 immunofluorescence intensity with TDF [3] is 95.5 (inactive); with HCC1569 [4], 93.6 (inactive).

For `COc1cc(C2c3cc4c(cc3C(O)C3COC(=O)C23)OCO4)cc(OC)c1O` (centres undefined) [4'-Demethylpipodophyllotoxin], the results for the cell number in the test with HCC1569 [1] and in the test on TDF [2] were 59.6 and 12.7, respectively. The H1.0 immunofluorescence intensity with TDF [3] was 157 (active); in the test with HCC1569 [4], 132 (inactive).

As for `COC(=O)c1cc2c(cn1)[nH]c1ccccc12` [Methyl beta-carboline-3-carboxylate], the values for the cell number with HCC1569 [1] and in the test on TDF [2] were 98.8 and 105, respectively. Further, the H1.0 immunofluorescence intensity with TDF [3] was 90.1 (inactive); with HCC1569 [4], 95.3 (inactive).

In the case of `Cl.NCCc1c[nH]c2ccccc12` [Tryptamine hydrochloride], the figures for the cell number in the test with HCC1569 [1] and in the test on TDF [2] were 99.1 and 98.5, respectively. Besides, the results for the H1.0 immunofluorescence intensity in the test on TDF [3] and with HCC1569 [4] were 95.5 (inactive) and 97.2 (inactive), respectively.

On to `C[N+]1(C)C2CC(OC(=O)C(CO)c3ccccc3)CC1C1OC12.O=[N+]([O-])[O-]` (single isomer, unassigned; (-)) [(-)-Scopolamine methyl nitrate], for which the cell number in the test on HCC1569 [1] came out at 99.7; in the test with TDF [2], 98.7. Further, the figures for the H1.0 immunofluorescence intensity with TDF [3] and in the test with HCC1569 [4] were 93.1 (inactive) and 106 (inactive), respectively.

Turning to `CC1C=CC=CCCC=CC=CC=CC=CC(OC2OC(C)C(O)C(N)C2O)CC2OC(O)(CC(O)C(O)CCC(O)CC(O)CC(O)CC(=O)OC(C)C(C)C1O)CC(O)C2C(=O)O` (centres undefined) [Nystatin], the figures for the cell number with HCC1569 [1] and in the test with TDF [2] were 101 and 105, respectively. Moreover, the H1.0 immunofluorescence intensity with TDF [3] was 103 (inactive); in the test on HCC1569 [4], 104 (inactive).

For the molecule `CCC(C(N)=O)N1CCCC1=O` (centres undefined) [Levetiracetam], the cell number with HCC1569 [1] was found to be 102; in the test on TDF [2], 105. The figures for the H1.0 immunofluorescence intensity in the test with TDF [3] and with HCC1569 [4] were 95.2 (inactive) and 101 (inactive), respectively.

For `CCCC[N+]1(C)C2CC(OC(=O)C(CO)c3ccccc3)CC1C1OC12.[Br-]` (single isomer, unassigned; (-)) [(-)-Scopolamine,n-Butyl-, bromide], the values for the cell number in the test on HCC1569 [1] and in the test on TDF [2] were 101 and 106, respectively. Further, the figures for the H1.0 immunofluorescence intensity in the test with TDF [3] and in the test with HCC1569 [4] were 96 (inactive) and 109 (inactive), respectively.

`Br.COC(=O)C1=CCCN(C)C1` [Arecoline hydrobromide]: the cell number in the test on HCC1569 [1] was determined as 101; with TDF [2], 102. Besides, the H1.0 immunofluorescence intensity with TDF [3] is 93.3 (inactive); with HCC1569 [4], 86.6 (inactive).

Regarding `CC(=O)C1=C(O)C2C3c4c[nH]c5cccc(c45)CC3C(C)(C)N2C1=O` (centres undefined) [Cyclopiazonic acid], the cell number is 95.5 in the test on HCC1569 [1] and 90.8 with TDF [2]. Besides, the H1.0 immunofluorescence intensity was 100 (inactive) with TDF [3] and 101 (inactive) with HCC1569 [4].

Regarding `CC(=O)OCC1=CC2C3C(C)(C)C3(OC(=O)Cc3ccccc3)CC(C)C2(O)C2C=C(C)C(=O)C2(O)C1` (centres undefined) [12-Deoxyphorbol 13-phenylacetate 20-acetate], the cell number was determined as 90.8 in the test with HCC1569 [1] and 74 in the test on TDF [2]. The H1.0 immunofluorescence intensity with TDF [3] was 105 (inactive); in the test with HCC1569 [4] it was 137 (inactive).

With `CCN1CC2(OC(=O)c3ccccc3NC(C)=O)CCC(OC)C34C1C(CC23)C1(O)CC(OC)C2CC4C1(O)C2OC` (centres undefined) [Lappaconitine], the cell number with HCC1569 [1] is 107; in the test with TDF [2], 103. The H1.0 immunofluorescence intensity with TDF [3] is 100 (inactive); in the test on HCC1569 [4], 94.3 (inactive).

With `CC12CCC3C(CCC4=CC(=O)CCC43C)C1CCC2=O` (centres undefined) [4-Androstene-3,17-dione], the figures for the cell number in the test with HCC1569 [1] and with TDF [2] were 95.3 and 113, respectively. The H1.0 immunofluorescence intensity is 101 (inactive) in the test with TDF [3] and 90 (inactive) with HCC1569 [4].

Turning to `COc1cc(CC(C)N)c(OC)cc1I.Cl` (racemic), the cell number in the test on HCC1569 [1] was found to be 101; with TDF [2], 109. Besides, the results for the H1.0 immunofluorescence intensity in the test with TDF [3] and in the test on HCC1569 [4] were 91.3 (inactive) and 88.9 (inactive), respectively.

Turning to `COc1ccc(C(=O)c2c(C)n(CCN3CCOCC3)c3ccccc23)cc1` [Pravadoline], the cell number came to 110 in the test on HCC1569 [1] and 96.5 in the test with TDF [2]. Further, the H1.0 immunofluorescence intensity in the test with TDF [3] was 98.4 (inactive); with HCC1569 [4] it was 93.3 (inactive).

For `COc1ccc2c(c1OC)C(=O)OC2C1c2cc3c(cc2CCN1C)OCO3` (centres undefined), the cell number was determined as 107 in the test with HCC1569 [1] and 97.5 in the test on TDF [2]. In addition, the H1.0 immunofluorescence intensity with TDF [3] is 90.5 (inactive); with HCC1569 [4] it was 95.3 (inactive).

`CC(=O)c1c(O)c(C)c(O)c(Cc2c(O)c3c(c(C(=O)C=Cc4ccccc4)c2O)OC(C)(C)C=C3)c1O` [Rottlerin]: the cell number with HCC1569 [1] came to 82.5 ± 13; in the test with TDF [2], 77.9 ± 6.9. Besides, the H1.0 immunofluorescence intensity with TDF [3] is 109 (inactive); in the test on HCC1569 [4] it was 104 (inactive).

As to `C[N+](C)(C)CC#CCOC(=O)Nc1cccc(Cl)c1.[Cl-]`, the cell number in the test on HCC1569 [1] was 103; with TDF [2], 99.2. Moreover, the H1.0 immunofluorescence intensity was 94.4 (inactive) in the test with TDF [3] and 87.7 (inactive) with HCC1569 [4].

As for `COc1cccc(C2(O)CCCCC2CN(C)C)c1` (centres undefined) [Tramadol], the cell number in the test on HCC1569 [1] was found to be 100; in the test with TDF [2] it was 97.7. In addition, the H1.0 immunofluorescence intensity in the test with TDF [3] was 99.3 (inactive); with HCC1569 [4] it was 109 (inactive).
